Measurements: the supplement of paper PMC12645437, “Orthogonal IMiD-Degron Pairs Induce Selective Protein Degradation in Cells” (ACS Chemical Biology, 2025)
The full ranking holds about 8,300 sequences; the median of “log2 fold change of degron read counts, EGFP-low vs EGFP+ sorted cells (limma voom), compound-induced degradation” is about -1.1, and the highest 2% start at about 3.2. What follows is part of a selection rich in the highest values, with near analogues and random picks from the rest.

Target: T1, CRBN, Q96SW2
T1 chain: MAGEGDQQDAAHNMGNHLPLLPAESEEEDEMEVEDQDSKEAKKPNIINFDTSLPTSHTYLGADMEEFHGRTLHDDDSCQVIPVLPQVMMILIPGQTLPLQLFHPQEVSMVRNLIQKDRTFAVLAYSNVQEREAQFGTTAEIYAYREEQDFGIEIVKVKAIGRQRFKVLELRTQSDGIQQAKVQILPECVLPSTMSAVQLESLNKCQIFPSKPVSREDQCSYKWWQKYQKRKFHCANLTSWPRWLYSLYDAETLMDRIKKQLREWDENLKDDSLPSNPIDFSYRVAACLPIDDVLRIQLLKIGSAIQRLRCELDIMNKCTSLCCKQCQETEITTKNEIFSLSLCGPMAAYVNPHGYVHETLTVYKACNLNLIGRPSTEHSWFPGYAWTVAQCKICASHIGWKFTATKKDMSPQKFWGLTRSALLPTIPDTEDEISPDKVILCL
Assay: log2 fold change of degron read counts, EGFP-low vs EGFP+ sorted cells (limma voom), compound-induced degradation; higher = more compound-induced degradation of the degron-EGFP fusion; degrons are variants of IKZF1/3 zinc finger 2; compound dose not given here
Settings: Jurkat, 18 h

[1] = compound: compound 19 (5-tert-butyl-thalidomide)
[2] = compound: compound 22 (5-morpholino-thalidomide)
[3] = compound: compound 33 (diphenyl IMiD analogue)
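Also: pooled lentiviral library of zinc finger degron-EGFP fusions in mCherry-positive Jurkat cells, FACS-sorted after compound exposure, with degron abundance counted by next-generation sequencing.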

FKCNVCGANFTQKGNLLRHIKL [46F_47K_49N_50V_52G_53A_54N_55F_67L_, Q9UKT9]
log2 fold change of degron read counts [1]: -2.45 | log2 fold change of degron read counts [2]: -2.95 | log2 fold change of degron read counts [3]: -3.12 | log2 fold change of degron read counts (compound: thalidomide): -2.19

FICNICGAYFTQKGNLLRHIKL [46F_47I_49N_50I_52G_53A_54Y_55F_67L_, Q9UKT9]
log2 fold change of degron read counts [1]: -1.5 | log2 fold change of degron read counts [2]: 0.102 | log2 fold change of degron read counts [3]: 1.22 | log2 fold change of degron read counts (compound: thalidomide): 0.967

FLCNVCGALFTQKGNLLRHIKL [46F_47L_49N_50V_52G_53A_54L_55F_67L_, Q9UKT9]
log2 fold change of degron read counts [1]: -2.4 | log2 fold change of degron read counts [2]: -1.93 | log2 fold change of degron read counts [3]: -0.86 | log2 fold change of degron read counts (compound: thalidomide): -0.854

FCCEICGHNFTQKGNLLRHIKL [46F_47C_49E_50I_52G_53H_54N_55F_67L_, Q9UKT9]
log2 fold change of degron read counts [1]: -3.4 | log2 fold change of degron read counts [2]: -2.63 | log2 fold change of degron read counts [3]: -3.12 | log2 fold change of degron read counts (compound: thalidomide): -2.76

FQCDQCGANFTQKGNLLRHIKL [46F_47Q_49D_50Q_52G_53A_54N_55F_67L_, Q9UKT9]
log2 fold change of degron read counts [1]: -2.74 | log2 fold change of degron read counts [2]: -1.96 | log2 fold change of degron read counts [3]: -2.34 | log2 fold change of degron read counts (compound: thalidomide): -0.263

FQCNICGAIFTQKGNLLRHIKL [46F_47Q_49N_50I_52G_53A_54I_55F_67L_, Q9UKT9]
log2 fold change of degron read counts [1]: -0.972 | log2 fold change of degron read counts [2]: 2.07 | log2 fold change of degron read counts [3]: 2.21 | log2 fold change of degron read counts (compound: thalidomide): 3.81

FYCNICGAIFTQKGNLLRHIKL [46F_47Y_49N_50I_52G_53A_54I_55F_67L_, Q9UKT9]
log2 fold change of degron read counts [1]: 0.725 | log2 fold change of degron read counts [2]: 1.63 | log2 fold change of degron read counts [3]: 0.601 | log2 fold change of degron read counts (compound: thalidomide): -0.748

FHCNICGAIFTQKGNLLRHIKL [46F_47H_49N_50I_52G_53A_54I_55F_67L_, Q9UKT9]
log2 fold change of degron read counts [1]: -0.569 | log2 fold change of degron read counts [2]: 0.345 | log2 fold change of degron read counts [3]: -0.0029 | log2 fold change of degron read counts (compound: thalidomide): -0.75

FTCPICGRYFTQKGNLLRHIKL [46F_47T_49P_50I_52G_53R_54Y_55F_67L_, Q9UKT9]
log2 fold change of degron read counts [1]: -0.651 | log2 fold change of degron read counts [2]: -0.614 | log2 fold change of degron read counts [3]: 0.487 | log2 fold change of degron read counts (compound: thalidomide): 0.782

LACNQCGFLCTQKGNLLRHIKL [46L_47A_49N_50Q_52G_53F_54L_55C_67L_, Q9UKT9]
log2 fold change of degron read counts [1]: -1.52 | log2 fold change of degron read counts [2]: -2.34 | log2 fold change of degron read counts [3]: -2.08 | log2 fold change of degron read counts (compound: thalidomide): -1.99

LYCEICGFKCTQKGNLLRHIKL [46L_47Y_49E_50I_52G_53F_54K_55C_67L_, Q9UKT9]
log2 fold change of degron read counts [1]: 3.6 | log2 fold change of degron read counts [2]: 3.16 | log2 fold change of degron read counts [3]: 1.42 | log2 fold change of degron read counts (compound: thalidomide): 1.42

LACEICGFKCTQKGNLLRHIKL [46L_47A_49E_50I_52G_53F_54K_55C_67L_, Q9UKT9]
log2 fold change of degron read counts [1]: 3.4 | log2 fold change of degron read counts [2]: 1.5 | log2 fold change of degron read counts [3]: -1.07 | log2 fold change of degron read counts (compound: thalidomide): 0.917

LICEICGFKCTQKGNLLRHIKL [46L_47I_49E_50I_52G_53F_54K_55C_67L_, Q9UKT9]
log2 fold change of degron read counts [1]: 0.236 | log2 fold change of degron read counts [2]: 1.62 | log2 fold change of degron read counts [3]: 0.617 | log2 fold change of degron read counts (compound: thalidomide): 2.72

LTCEICGFKCTQKGNLLRHIKL [46L_47T_49E_50I_52G_53F_54K_55C_67L_, Q9UKT9]
log2 fold change of degron read counts [1]: 0.899 | log2 fold change of degron read counts [2]: 1.56 | log2 fold change of degron read counts [3]: -0.216 | log2 fold change of degron read counts (compound: thalidomide): 2.39

LFCEICGFKCTQKGNLLRHIKL [46L_47F_49E_50I_52G_53F_54K_55C_67L_, Q9UKT9]
log2 fold change of degron read counts [1]: 3.22 | log2 fold change of degron read counts [2]: 3.15 | log2 fold change of degron read counts [3]: 0.657 | log2 fold change of degron read counts (compound: thalidomide): 1.64

LECEICGFKCTQKGNLLRHIKL [46L_47E_49E_50I_52G_53F_54K_55C_67L_, Q9UKT9]
log2 fold change of degron read counts [1]: -0.0668 | log2 fold change of degron read counts [2]: -1.67 | log2 fold change of degron read counts [3]: -0.528 | log2 fold change of degron read counts (compound: thalidomide): 2.53

LWCEICGFKCTQKGNLLRHIKL [46L_47W_49E_50I_52G_53F_54K_55C_67L_, Q9UKT9]
log2 fold change of degron read counts [1]: 3.29 | log2 fold change of degron read counts [2]: 3.25 | log2 fold change of degron read counts [3]: 1.64 | log2 fold change of degron read counts (compound: thalidomide): 1.24

LSCEICGFKCTQKGNLLRHIKL [46L_47S_49E_50I_52G_53F_54K_55C_67L_, Q9UKT9]
log2 fold change of degron read counts [1]: 2.27 | log2 fold change of degron read counts [2]: 1.7 | log2 fold change of degron read counts [3]: -0.728 | log2 fold change of degron read counts (compound: thalidomide): 1.09

LCCEICGFKCTQKGNLLRHIKL [46L_47C_49E_50I_52G_53F_54K_55C_67L_, Q9UKT9]
log2 fold change of degron read counts [1]: 2 | log2 fold change of degron read counts [2]: 1.83 | log2 fold change of degron read counts [3]: -0.183 | log2 fold change of degron read counts (compound: thalidomide): 2.48

LQCEICGFKCTQKGNLLRHIKL [46L_47Q_49E_50I_52G_53F_54K_55C_67L_, Q9UKT9]
log2 fold change of degron read counts [1]: 0.755 | log2 fold change of degron read counts [2]: 1.87 | log2 fold change of degron read counts [3]: 0.3 | log2 fold change of degron read counts (compound: thalidomide): 3.27

LDCEICGFKCTQKGNLLRHIKL [46L_47D_49E_50I_52G_53F_54K_55C_67L_, Q9UKT9]
log2 fold change of degron read counts [1]: -0.859 | log2 fold change of degron read counts [2]: -1.7 | log2 fold change of degron read counts [3]: -1.79 | log2 fold change of degron read counts (compound: thalidomide): -0.369

LLCEICGFKCTQKGNLLRHIKL [46L_47L_49E_50I_52G_53F_54K_55C_67L_, Q9UKT9]
log2 fold change of degron read counts [1]: 0.0968 | log2 fold change of degron read counts [2]: -1.51 | log2 fold change of degron read counts [3]: -0.463 | log2 fold change of degron read counts (compound: thalidomide): 1.96
